# Laboratory results reported in PMC7862700, “An all-to-all approach to the identification of sequence-specific readers for epigenetic DNA modifications on cytosine”.
# Legend:
# Experiment in all cases: DAPPL (digital affinity profiling via proximity ligation, sequencing); 10 mM Tris-HCl pH 7.5, 50 mM NaCl, 1 mM DTT, 4% glycerol, room temperature, 30 min; GST-TFs on glutathione beads, 16-mer random dsDNA library, 0.1% formaldehyde crosslink after washing; high values mean tight binding
# Conditions in all cases: protein: recombinant; tags: N-terminal GST; dsDNA, one strand shown
# ELK1 = biological target: T1, ELK1 (Homo sapiens, UniProt P19419 1-428)
# T1 sequence: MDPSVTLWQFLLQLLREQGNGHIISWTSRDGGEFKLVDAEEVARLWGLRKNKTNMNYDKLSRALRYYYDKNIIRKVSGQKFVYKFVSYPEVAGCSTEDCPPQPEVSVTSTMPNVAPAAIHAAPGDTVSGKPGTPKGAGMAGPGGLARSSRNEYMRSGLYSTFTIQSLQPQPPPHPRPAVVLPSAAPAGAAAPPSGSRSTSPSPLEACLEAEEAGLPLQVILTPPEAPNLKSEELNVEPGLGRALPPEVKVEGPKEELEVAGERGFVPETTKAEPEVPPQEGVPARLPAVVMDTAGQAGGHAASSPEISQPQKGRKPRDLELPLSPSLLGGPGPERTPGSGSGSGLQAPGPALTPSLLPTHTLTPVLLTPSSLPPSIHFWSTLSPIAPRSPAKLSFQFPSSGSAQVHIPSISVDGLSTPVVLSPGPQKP
# In short: (§1)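 A tag-only sample was pooled with DNA-barcoded human transcription factors that had been expressed in yeast as GST fusions and captured on glutathione beads. The pools were incubated for 30 min at room temperature with 200 nmole of a random double-stranded 16-mer DNA library in Tris/NaCl/DTT/glycerol buffer, then washed, crosslinked with 0.1% formaldehyde, proximity-ligated (BsaI/T4 ligase, 1 h, 37 °C), PCR-amplified and sequenced on an Illumina NextSeq500. Binding signal is each hexamer's read frequency for a factor divided by its frequency for the tag-only sample.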
# ELF1 = ELF1 (Homo sapiens, UniProt P32519 1-619)
# Sequence of ELF1 (P32519 whole entry): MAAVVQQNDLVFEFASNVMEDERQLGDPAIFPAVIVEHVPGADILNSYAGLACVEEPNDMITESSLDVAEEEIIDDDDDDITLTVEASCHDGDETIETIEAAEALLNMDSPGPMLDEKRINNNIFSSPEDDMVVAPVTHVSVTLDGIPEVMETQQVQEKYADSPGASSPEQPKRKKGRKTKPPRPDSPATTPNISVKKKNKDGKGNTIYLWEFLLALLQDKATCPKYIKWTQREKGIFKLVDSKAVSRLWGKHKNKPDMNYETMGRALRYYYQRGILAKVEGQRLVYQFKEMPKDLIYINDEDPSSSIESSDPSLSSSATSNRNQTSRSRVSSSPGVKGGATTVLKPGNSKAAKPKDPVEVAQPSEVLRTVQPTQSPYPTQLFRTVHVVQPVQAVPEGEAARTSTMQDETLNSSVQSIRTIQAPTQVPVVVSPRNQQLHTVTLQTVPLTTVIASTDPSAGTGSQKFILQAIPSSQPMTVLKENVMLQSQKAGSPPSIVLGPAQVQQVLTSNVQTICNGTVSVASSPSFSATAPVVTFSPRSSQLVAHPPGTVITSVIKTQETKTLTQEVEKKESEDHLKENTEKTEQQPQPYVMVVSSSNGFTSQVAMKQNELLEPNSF
# In short: as §1
# EHF = biological target: T2, EHF (Homo sapiens, UniProt Q9NZC4 1-300)
# T2 sequence: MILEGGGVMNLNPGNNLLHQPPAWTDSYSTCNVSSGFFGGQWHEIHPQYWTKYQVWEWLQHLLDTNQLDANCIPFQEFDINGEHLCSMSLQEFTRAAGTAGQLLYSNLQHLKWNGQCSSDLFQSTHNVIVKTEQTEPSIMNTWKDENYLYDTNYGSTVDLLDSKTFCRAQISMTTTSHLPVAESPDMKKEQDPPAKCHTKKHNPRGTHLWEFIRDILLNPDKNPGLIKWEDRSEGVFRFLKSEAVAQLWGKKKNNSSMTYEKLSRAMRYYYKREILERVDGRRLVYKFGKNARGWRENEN
# In short: as §1
# ETV5 = ETV5 (Homo sapiens, UniProt P41161 1-510)
# Sequence of ETV5 (P41161 whole entry): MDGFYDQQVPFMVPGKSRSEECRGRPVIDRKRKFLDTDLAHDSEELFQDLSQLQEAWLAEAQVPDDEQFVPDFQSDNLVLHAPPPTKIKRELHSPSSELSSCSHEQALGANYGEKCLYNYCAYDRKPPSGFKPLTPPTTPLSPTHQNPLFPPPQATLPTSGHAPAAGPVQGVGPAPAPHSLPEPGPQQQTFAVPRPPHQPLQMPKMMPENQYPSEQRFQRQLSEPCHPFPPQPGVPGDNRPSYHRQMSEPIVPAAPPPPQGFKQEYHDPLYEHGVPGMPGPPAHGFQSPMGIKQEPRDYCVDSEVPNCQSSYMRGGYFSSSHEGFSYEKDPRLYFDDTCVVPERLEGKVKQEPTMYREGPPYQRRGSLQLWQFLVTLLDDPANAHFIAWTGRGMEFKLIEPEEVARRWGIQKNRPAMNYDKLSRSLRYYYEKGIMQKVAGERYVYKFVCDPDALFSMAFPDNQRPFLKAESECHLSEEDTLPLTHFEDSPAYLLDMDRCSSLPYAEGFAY
# In short: as §1
# ELF4 = ELF4 (Homo sapiens, UniProt Q99607 1-663)
# Sequence of ELF4 (Q99607 whole entry): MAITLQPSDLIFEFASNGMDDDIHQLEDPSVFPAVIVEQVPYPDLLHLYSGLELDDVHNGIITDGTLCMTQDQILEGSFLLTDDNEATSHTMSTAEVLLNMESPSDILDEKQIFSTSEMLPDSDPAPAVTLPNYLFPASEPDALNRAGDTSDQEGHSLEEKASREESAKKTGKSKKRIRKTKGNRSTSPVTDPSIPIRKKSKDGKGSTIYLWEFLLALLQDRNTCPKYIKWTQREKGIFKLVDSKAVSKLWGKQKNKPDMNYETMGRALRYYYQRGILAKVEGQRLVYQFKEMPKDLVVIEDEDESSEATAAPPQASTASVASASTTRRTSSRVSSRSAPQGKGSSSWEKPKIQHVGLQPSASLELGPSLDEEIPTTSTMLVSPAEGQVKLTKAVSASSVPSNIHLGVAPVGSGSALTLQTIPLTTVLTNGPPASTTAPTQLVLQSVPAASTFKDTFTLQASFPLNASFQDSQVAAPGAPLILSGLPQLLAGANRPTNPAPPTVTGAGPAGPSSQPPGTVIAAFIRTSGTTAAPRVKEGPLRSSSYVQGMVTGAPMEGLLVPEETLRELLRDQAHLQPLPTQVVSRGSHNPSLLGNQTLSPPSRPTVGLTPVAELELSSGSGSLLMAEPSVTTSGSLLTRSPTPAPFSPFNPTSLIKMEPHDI
# In short: as §1
# ELK4 = biological target: T3, ELK4 (Homo sapiens, UniProt P28324-2 1-405)
# T3 sequence: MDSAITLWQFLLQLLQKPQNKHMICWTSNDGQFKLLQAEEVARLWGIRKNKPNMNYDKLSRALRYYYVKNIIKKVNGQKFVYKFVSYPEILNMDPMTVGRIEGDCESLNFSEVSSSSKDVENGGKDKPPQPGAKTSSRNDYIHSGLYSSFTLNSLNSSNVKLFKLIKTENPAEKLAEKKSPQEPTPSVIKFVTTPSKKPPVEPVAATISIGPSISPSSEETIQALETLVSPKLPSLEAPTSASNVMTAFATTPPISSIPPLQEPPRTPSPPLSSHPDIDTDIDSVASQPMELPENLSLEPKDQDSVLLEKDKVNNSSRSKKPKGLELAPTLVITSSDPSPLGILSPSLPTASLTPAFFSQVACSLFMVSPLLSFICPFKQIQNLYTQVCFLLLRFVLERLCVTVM
# In short: as §1
# ETV1 = ETV1 (Homo sapiens, UniProt P50549 1-477)
# Sequence of ETV1 (P50549 whole entry): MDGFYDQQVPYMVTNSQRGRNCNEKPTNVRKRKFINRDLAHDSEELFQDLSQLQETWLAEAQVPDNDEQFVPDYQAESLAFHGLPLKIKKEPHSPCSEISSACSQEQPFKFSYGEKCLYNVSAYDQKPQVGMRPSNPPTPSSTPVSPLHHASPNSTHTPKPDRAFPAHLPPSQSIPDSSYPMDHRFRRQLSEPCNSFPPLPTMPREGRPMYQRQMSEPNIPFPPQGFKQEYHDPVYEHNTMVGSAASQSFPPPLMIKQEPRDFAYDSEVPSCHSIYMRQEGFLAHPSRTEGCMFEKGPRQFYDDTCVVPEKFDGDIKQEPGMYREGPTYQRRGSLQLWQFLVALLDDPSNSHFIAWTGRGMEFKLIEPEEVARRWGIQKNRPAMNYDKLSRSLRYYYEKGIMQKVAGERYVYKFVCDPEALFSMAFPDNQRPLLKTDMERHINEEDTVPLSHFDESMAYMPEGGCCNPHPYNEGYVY
# In short: as §1
# ETV7 = biological target: T4, ETV7 (Homo sapiens, UniProt Q9Y603 1-341)
# T4 sequence: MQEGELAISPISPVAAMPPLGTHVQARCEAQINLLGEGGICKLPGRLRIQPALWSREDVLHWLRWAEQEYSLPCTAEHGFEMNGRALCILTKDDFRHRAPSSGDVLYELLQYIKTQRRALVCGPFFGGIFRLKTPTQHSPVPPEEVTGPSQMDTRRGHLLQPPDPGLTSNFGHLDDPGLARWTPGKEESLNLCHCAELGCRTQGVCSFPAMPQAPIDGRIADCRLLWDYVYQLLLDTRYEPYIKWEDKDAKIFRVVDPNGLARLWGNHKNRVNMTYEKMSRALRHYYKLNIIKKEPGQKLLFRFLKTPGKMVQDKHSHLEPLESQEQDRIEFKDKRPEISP
# In short: as §1
# ETV3 = biological target: T5, ETV3 (Homo sapiens, UniProt P41162-2 1-143)
# T5 sequence: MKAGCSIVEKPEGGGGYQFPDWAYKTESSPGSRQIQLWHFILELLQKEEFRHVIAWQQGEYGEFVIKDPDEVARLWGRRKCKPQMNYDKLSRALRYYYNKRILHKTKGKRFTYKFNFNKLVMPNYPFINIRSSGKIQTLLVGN
# In short: as §1
sequence,measurement,setting,value
TAGCGT,binding signal,ELK1,"1 fold enrichment (6-mer frequency, TF over GST control)"
same,binding signal,ELF1,"1.02 fold enrichment (6-mer frequency, TF over GST control)"
same,binding signal,EHF,"1 fold enrichment (6-mer frequency, TF over GST control)"
same,binding signal,ETV5,"1.03 fold enrichment (6-mer frequency, TF over GST control)"
same,binding signal,ELF4,"1.02 fold enrichment (6-mer frequency, TF over GST control)"
same,binding signal,ELK4,"1.07 fold enrichment (6-mer frequency, TF over GST control)"
same,binding signal,ETV1,"1.03 fold enrichment (6-mer frequency, TF over GST control)"
same,binding signal,ETV7,"1 fold enrichment (6-mer frequency, TF over GST control)"
same,binding signal,ETV3,"1.04 fold enrichment (6-mer frequency, TF over GST control)"
